Results filed as inconclusive are left out. A call without a number means that no potency is given here. Active and inactive are the calls of the source. The call rests on the fitted dose curve; in most records, active means well fitted activation curve with a large enough effect in the signal ratio in the repeat runs (not every such curve was filed as active); inconclusive means weak or mixed curves, or effect the other way; inactive means no such curve, though single readings can be large or run the other way; the % refers to the signal ratio.
Target: Peroxisome proliferator-activated receptor gamma (Homo sapiens) (UniProt P37231)
Sequence (P37231 whole entry, looked up): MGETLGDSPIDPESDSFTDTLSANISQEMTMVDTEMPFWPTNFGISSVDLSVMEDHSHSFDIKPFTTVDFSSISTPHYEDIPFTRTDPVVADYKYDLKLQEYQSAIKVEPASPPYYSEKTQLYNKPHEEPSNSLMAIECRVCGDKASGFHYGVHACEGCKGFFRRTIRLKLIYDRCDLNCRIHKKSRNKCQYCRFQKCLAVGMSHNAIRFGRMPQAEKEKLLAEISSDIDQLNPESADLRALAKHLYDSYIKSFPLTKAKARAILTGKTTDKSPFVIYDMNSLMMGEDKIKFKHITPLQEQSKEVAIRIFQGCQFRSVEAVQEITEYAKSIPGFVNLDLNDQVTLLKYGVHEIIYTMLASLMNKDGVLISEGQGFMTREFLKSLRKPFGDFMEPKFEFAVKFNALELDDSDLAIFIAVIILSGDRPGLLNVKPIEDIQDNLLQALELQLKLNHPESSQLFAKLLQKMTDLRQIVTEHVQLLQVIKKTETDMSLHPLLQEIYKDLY
Experiment: qHTS assay to identify small molecule agonists of the peroxisome proliferator-activated receptor gamma (PPARg) signaling pathway (AID 743094)
Conditions: HEK293H PPARg-UAS-bla, beta-lactamase FRET ratio, 17 h; series mostly up to 57 µM
Method in brief: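 Stably transfected HEK293H cells (GeneBLAzer PPARg UAS-bla) were incubated with test substances for 17 h at 37C after a 5 h pre-incubation; beta-lactamase activity was then detected by FRET substrate fluorescence.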

Compound	Potency
FC(F)(F)C(F)(F)C(F)(F)C(F)(F)C(F)(F)F	inactive
O=C(O)C[C@H](O)C[C@H](O)/C=C/c1c(C2CC2)nc2ccccc2c1-c1ccc(F)cc1	inactive
CN1C(=O)C[C@@H](C(=O)N[C@@H](Cc2cnc[nH]2)C(=O)N2CCC[C@H]2C(N)=O)NC1=O	inactive
CCCCCCOC(=O)c1cccnc1	inactive
CC(C)=CCC/C(C)=C/CC/C(C)=C/CC/C(C)=C/CC1=C(C)C(=O)c2ccccc2C1=O	inactive
FC(F)(F)COCC(F)(F)F	inactive
CC1(C)S[C@@H]2[C@H](N3C(=O)C(c4ccccc4)NC3(C)C)C(=O)N2[C@H]1C(=O)O (stereo partly drawn)	inactive
NC[C@H]1O[C@H](O[C@H]2[C@H](O)[C@@H](O[C@H]3O[C@H](CO)[C@@H](O)[C@H](N)[C@H]3O)[C@H](N)C[C@@H]2N)[C@H](N)C[C@@H]1O	inactive
